This is part of a sample that, as a whole, favours compounds with a hit. Of some 83,000 tested, about 20% had one in any assay.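 Each cell line was grown in a 96-well plate and treated with one concentration of compound for 48 hours. Values below 10 were considered active.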 A number with no mark means an inactive call. Active and inactive are the calls of the source.
What was measured:
Experiment in all cases: NCI-60 one-dose screen, 48 h (100 = growth as untreated, 0 = no growth, -100 = all killed)
Conditions in all cases: 10 µM unless noted
[1] = test system: T-47D breast
[2] = test system: BT-549 breast
[3] = test system: MDA-MB-435 melanoma
[4] = test system: SW-620 colon
[5] = test system: MCF7 breast
[6] = test system: HCT-116 colon
[7] = test system: HCC-2998 colon
[8] = test system: KM12 colon

Structure (SMILES)	growth [1]	growth [2]	growth [3]	growth [4]	growth [5]	growth [6]	growth [7]	growth [8]
C=C(C)[C@@H]1CC[C@]2(C)[C@H](CC=C3[C@@H]4CC(C)(C)CC[C@]4(C=O)CC[C@]32C)[C@@]1(C)CCCN	79.1%	87.3%	95.1%	29.5%	39%	22.9%	40.1%	77.3%
CCCCCCCCNc1cccc2c1C(=O)c1ccccc1C2=O	94.5%	101%	105%	93.5%	102%	103%	107%	103%
CC(C)(C)c1ccc(OP(=S)(N/N=C/c2ccccc2O)Oc2ccc(C(C)(C)C)cc2)cc1	70.2%	89.5%	72%	77.7%	53.8%	42.9%	86.2%	67.2%
Oc1ccc(Nc2ccccc2)cc1	91.7%	74%	75.8%	88.7%	89.2%	99.2%	107%	79.1%
COc1ccc(-c2c(-c3nc4ccc(N5CCOCC5)cc4[nH]3)[nH]c(C)c2C(C)=O)cc1	27.3%	64.9%	29.7%	63.4%	10.8%	34.8%	35%	46.5%
COc1ccc(-c2nc3ccccn3c2-c2nc3ccc(Cl)cc3[nH]2)cc1	75%	94.4%	86.9%	88.4%	79.6%	93.5%	97.6%	86.4%
O=C1/C(=C\c2ccc(Br)o2)SC(=S)N1CCc1ccc(O)cc1	57.7%	76.4%	71.3%	102%	33.4%	77.7%	119%	19.5%
Cc1ccc2c(c1)c1nc3cc(C)c(C)cc3nc1n2CCN(C)C	23.2%	50.2%	16.1%	12.5%	-6.81% (active)	8.95% (active)	32.9%	21.7%
Cc1cccc(C)c1NC(=O)CSC(=S)N1CCN(CCOCCO)CC1	103%	102%	108%	104%	98.1%	108%	97.6%	98.5%
CN1CCN(CCOc2ccc(-c3cnc4c(-c5cccc(F)c5)cnn4c3)cc2)CC1	56.9%	92.8%	-47.8% (active)	-28.7% (active)	37.4%	23.9%	63.2%	11.4%
COc1cccc(-c2nn(-c3ccccc3)cc2-c2ccnc(NCCNS(=O)(=O)c3ccc(C(F)(F)F)cc3)c2)c1	3.99% (active)	-29.3% (active)	13.2%	28.4%	11.1%	14.7%	13.7%	14.7%
O=C1CCCC=CC[C@H]2C=C(Cl)C(=O)C2=CC[C@H](CCCCC(F)(F)F)OC(=O)CCCC=CC[C@H]2C=C(Cl)C(=O)C2=CC[C@H](CCCCC(F)(F)F)OC(=O)CCCC=CC[C@H]2C=C(Cl)C(=O)C2=CC[C@H](CCCCC(F)(F)F)O1	71.2% [6.25 µM]	78.5% [6.25 µM]	30.6% [6.25 µM]	17.3% [6.25 µM]	30.5% [6.25 µM]	7.18% [6.25 µM] (active)	98.5% [6.25 µM]	94.3% [6.25 µM]
CC1(C)C(=O)CC[C@]2(C)[C@H]3C(=O)C=C4[C@@H]5C[C@@](C)(C(=O)NCCNCCN)CC[C@]5(C)CC[C@@]4(C)[C@]3(C)CC[C@@H]12	82%	91.7%	101%	102%	90.6%	83.2%	101%	98.7%
COC(=O)[C@]12CC[C@@H](C)[C@H](C)[C@@H]1C1=CC[C@@H]3[C@@]4(C)CC(=O)[C@H](OC(=O)c5ccco5)[C@@]5(C)COC(=C45)C[C@@]3(C)[C@]1(C)CC2	1.72% (active)	25.9%	21.4%	31.2%	15.7%	16.4%	52.3%	27.9%
Cc1cccc(C)c1NCc1nc(-c2ccccc2)n[nH]1	87.8%	94.8%	101%	109%	88.2%	98.7%	101%	103%
Brc1ccc2[nH]cc(-c3nc(-c4c[nH]c5ncccc45)cs3)c2c1	59.8%	58.7%	40.6%	6.36% (active)	32.3%	17.5%	60.2%	21.3%
COC(=O)CNc1nc(N(C)O)nc(N(C)O)n1	64.8%	66.9%	65.7%	42.8%	30.7%	13.8%	23.4%	45.2%
COc1cccc(-c2nn(-c3ccccc3)cc2-c2ccnc(NCCNS(=O)(=O)c3ccccc3)c2)c1	4.18% (active)	36.5%	10.7%	43.9%	14.9%	29.4%	26.8%	21.7%
CC(=O)O[C@@H]1CCN2C(=O)N(C)c3ccccc3[C@@H]2C1	92.8%	108%	107%	113%	94.6%	102%	104%	116%
COc1cc2nc(Cl)nc(Nc3cccc(C(=O)/C=C/c4ccc(Cl)cc4)c3)c2cc1OC	71.1%	67%	69.9%	-5.87% (active)	19.7%	-0.905% (active)	93.4%	40.5%
CC(C)(C)c1[nH]nc2c1C(c1cc3ccccc3[nH]c1=O)Nc1cc(C(=O)OCc3ccccc3)ccc1N2 (configuration not stated)	36.7%	56.4%	39.9%	54.4%	38.1%	38.4%	55.9%	31%
Cc1ccc2oc(=O)cc(-c3sc(N4CCCCC4)nc3-c3ccccc3)c2c1	76.8%	91.2%	103%	96.5%	70.5%	89%	99.3%	94.8%
CC[C@]12C=CCN3CC[C@@]4(c5cc([C@H]6CCC(=O)N6)c(OC)cc5N(C)[C@H]4[C@@](O)(C(=O)OC)[C@@H]1OC(C)=O)[C@@H]32	96.3% [2.5 µM]	113% [2.5 µM]	107% [2.5 µM]	108% [2.5 µM]	93.2% [2.5 µM]	100% [2.5 µM]	110% [2.5 µM]	111% [2.5 µM]
C=C1C(=O)O[C@H]2[C@H]1CC/C(Cn1cc(-c3ccc(OC)cc3)nn1)=C\CC[C@@]1(C)O[C@@H]21	-71% (active)	50%	-26.9% (active)	-50.2% (active)	-41.3% (active)	-83.6% (active)	2.05% (active)	65.5%
CCC1C(=O)COC1=O (configuration not stated)	71.6%	95.9%	103%	98%	94.8%	85.8%	107%	101%
CSc1ccc(N(C)c2nc(C)nc3c2CCC3)cc1	64.5%	23.6%	-12.8% (active)	28.1%	16%	0.112% (active)	8.45% (active)	8.57% (active)
N#C/C(=C\c1ccc(-c2ccc(F)cc2)o1)c1nc(-c2ccco2)cs1	-26.3% (active)	106%	102%	96.5%	11.7%	101%	51%	60.6%
CC1(C)C(=O)/C(=C\c2ccccn2)C[C@]2(C)[C@H]3CC[C@@H]4[C@@H](C(=O)/C=C/c5ccccn5)CC[C@@]4(C)[C@]3(C)CC[C@@H]12	3.15% (active)	-13.6% (active)	4.49% (active)	0.595% (active)	12%	-69.6% (active)	-79.7% (active)	-76.2% (active)
O=C(O)c1cccc2c1-c1ccc(Cl)cc1C2	97.9%	113%	106%	111%	104%	107%	106%	108%

Source: PubChem BioAssay (NCI)
